Consider 16 sequences from PMC5700166.

Common to all, as to test: protein-binding microarray (PBM); PBM: ~300 nM protein, 6 mM HEPES pH 7.8, 80 mM KCl, 0.5 mM EDTA, 0.5 mM EGTA, 6% glycerol, 35 ng/ul poly-dIdC, 1% milk, 1 h, room temperature; Ap Aiptasia and Nv Nematostella (sea anemones) / Co Capsaspora / Aq Amphimedon (sponge) / Dm Drosophila / Hu human; RHD is the Rel homology domain; high values mean tight binding
Common to all, as to settings: dsDNA, one strand shown

Assay [1] has as its target T1, GST-Ap-NF-kB RHD (Exaiptasia pallida (Aiptasia), UniProt A0A913YAJ5 2-422).
T1 sequence: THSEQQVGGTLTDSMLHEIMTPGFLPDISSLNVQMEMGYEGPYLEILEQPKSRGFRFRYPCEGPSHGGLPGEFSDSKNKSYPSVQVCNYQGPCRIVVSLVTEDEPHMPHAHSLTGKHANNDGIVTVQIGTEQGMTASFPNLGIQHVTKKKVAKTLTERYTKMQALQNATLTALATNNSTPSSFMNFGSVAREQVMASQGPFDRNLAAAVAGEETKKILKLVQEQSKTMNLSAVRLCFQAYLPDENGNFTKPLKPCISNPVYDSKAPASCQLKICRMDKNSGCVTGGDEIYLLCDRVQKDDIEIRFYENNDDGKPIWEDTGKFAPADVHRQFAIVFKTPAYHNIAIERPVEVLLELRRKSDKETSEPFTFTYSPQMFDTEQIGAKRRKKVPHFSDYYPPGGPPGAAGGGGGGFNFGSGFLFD

The target of assay [2] is T2, GST-Nv-NF-kB (Cys allele) (Nematostella vectensis, UniProt E5G601 2-411).
T2 sequence: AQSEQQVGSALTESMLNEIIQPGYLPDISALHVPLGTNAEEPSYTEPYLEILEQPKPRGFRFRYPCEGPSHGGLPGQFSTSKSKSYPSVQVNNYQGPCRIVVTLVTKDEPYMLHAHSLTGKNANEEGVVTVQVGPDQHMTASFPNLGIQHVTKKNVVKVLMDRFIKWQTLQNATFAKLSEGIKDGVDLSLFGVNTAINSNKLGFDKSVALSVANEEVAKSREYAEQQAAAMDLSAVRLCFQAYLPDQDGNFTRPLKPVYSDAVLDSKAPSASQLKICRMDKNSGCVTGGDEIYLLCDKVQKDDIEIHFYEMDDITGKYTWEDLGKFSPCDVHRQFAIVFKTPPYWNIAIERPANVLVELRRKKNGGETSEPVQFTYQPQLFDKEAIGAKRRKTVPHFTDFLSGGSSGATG

Assay [3] addresses T3, GST-Nv-NF-kB (Ser allele) (Nematostella vectensis, UniProt A7UNT2 2-411).
T3 sequence: T2 sequence with Q21R, C66S, S207N, E215Q, V217A, E225K, A268E, D399E

In assay [4] the target is T4, GST-Co-NF-kB (Capsaspora owczarzaki, UniProt F1ARL5 200-546).
T4 sequence: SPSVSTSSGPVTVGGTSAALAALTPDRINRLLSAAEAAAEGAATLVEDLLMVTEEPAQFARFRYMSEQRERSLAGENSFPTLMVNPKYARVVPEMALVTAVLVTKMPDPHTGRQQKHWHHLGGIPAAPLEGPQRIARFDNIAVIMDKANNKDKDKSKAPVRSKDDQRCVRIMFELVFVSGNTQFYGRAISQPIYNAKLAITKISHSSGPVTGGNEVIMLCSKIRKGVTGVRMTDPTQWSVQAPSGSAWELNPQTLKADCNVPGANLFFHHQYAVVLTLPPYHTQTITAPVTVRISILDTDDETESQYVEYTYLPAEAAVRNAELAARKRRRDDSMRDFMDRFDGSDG

Assay [5] addresses T5, GST-Dm-Relish (Drosophila melanogaster, UniProt Q94527 99-473).
T5 sequence: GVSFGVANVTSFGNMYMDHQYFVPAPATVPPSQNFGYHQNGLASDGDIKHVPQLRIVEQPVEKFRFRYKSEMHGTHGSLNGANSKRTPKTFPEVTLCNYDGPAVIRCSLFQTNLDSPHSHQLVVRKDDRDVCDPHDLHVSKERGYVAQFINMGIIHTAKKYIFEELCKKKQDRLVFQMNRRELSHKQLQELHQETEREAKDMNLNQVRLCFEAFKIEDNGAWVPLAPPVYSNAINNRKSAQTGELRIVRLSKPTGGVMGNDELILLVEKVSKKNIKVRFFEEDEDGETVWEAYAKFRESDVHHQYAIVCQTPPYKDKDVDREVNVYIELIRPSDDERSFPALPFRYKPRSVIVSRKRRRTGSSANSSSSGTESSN

In assay [6] the target is T6, GST-Aq-NF-kB (Amphimedon queenslandica, UniProt A9Y5G7 2-389).
T6 sequence: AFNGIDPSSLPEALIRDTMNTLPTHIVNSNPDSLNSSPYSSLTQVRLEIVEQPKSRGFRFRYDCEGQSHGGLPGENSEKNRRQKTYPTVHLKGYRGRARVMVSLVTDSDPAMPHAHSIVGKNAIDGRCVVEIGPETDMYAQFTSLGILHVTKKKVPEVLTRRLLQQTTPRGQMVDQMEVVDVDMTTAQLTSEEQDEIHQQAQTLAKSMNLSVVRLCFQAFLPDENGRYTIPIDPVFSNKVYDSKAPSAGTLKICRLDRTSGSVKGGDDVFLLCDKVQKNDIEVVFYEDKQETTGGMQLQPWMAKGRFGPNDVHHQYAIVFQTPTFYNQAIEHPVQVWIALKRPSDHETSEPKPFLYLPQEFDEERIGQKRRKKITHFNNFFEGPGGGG

Residue numbers refer to the chain shown, from its start.

On to “CCGATTAACATCACTTTCCCCCCTGATGTTAATCGGGTCTTGATTCGCTTGACGCTGCTG”, for which the binding signal was found to be 5.84 z-score in assay [1]; 5.86 z-score in assay [2]; 7.31 z-score in assay [3]; 9.03 z-score in assay [4]; 4.29 z-score in assay [5]; 5.34 z-score in assay [6].
With “CCGATTAACATCACTTTTTTCCCTGATGTTAATCGGGTCTTGATTCGCTTGACGCTGCTG”, the binding signal in assay [1] worked out at 2.9 z-score; in assay [2], 4.9 z-score; in assay [3], 6.59 z-score; in assay [4] it was 6.08 z-score; in assay [5], 2.28 z-score; in assay [6], 3.49 z-score.
As to “CCGATTAACATCAGGGGAACATATGATGTTAATCGGGTCTTGATTCGCTTGACGCTGCTG”, the binding signal worked out at 5.1 z-score in assay [1]; 5.89 z-score in assay [2]; 6.74 z-score in assay [3]; 7.58 z-score in assay [4]; 4.08 z-score in assay [5]; 5.59 z-score in assay [6].
In the case of “CCGATTAACATCAAAATTCCCTCTGATGTTAATCGGGTCTTGATTCGCTTGACGCTGCTG”, the binding signal in assay [1] was 5.17 z-score; in assay [2], 7.29 z-score; in assay [3], 7.2 z-score; in assay [4], 3.2 z-score; in assay [5], 5.36 z-score; in assay [6] it was 6.5 z-score.
Consider “CCGATTAACATCAAAAATTCCCATGATGTTAATCGGGTCTTGATTCGCTTGACGCTGCTG”, for which the binding signal in assay [1] was determined as 5.04 z-score; in assay [2], 7.75 z-score; in assay [3], 6.99 z-score; in assay [4] it was 5.2 z-score; in assay [5], 7.58 z-score; in assay [6], 6.55 z-score.
Consider “CCGATTAACATCACAAATTTCCCTGATGTTAATCGGGTCTTGATTCGCTTGACGCTGCTG”, for which the binding signal in assay [1] is 4.62 z-score; in assay [2] it was 6.4 z-score; in assay [3] it was 6.92 z-score; in assay [4] it was 5.22 z-score; in assay [5], 3.72 z-score; in assay [6], 6.5 z-score.
Consider “CCGATTAACATCACCCCCACCCCTGATGTTAATCGGGTCTTGATTCGCTTGACGCTGCTG”, for which the binding signal in assay [1] stood at 3.49 z-score; in assay [2] it was 2.96 z-score; in assay [3], 1.75 z-score; in assay [4], 4.43 z-score; in assay [5] it was 3.84 z-score; in assay [6] it was 3.33 z-score.
For “CCGATTAACATCACGTATTCCCCTGATGTTAATCGGGTCTTGATTCGCTTGACGCTGCTG”, the binding signal in assay [1] is 7.14 z-score; in assay [2] it was 7.75 z-score; in assay [3], 7.86 z-score; in assay [4] it was 6.56 z-score; in assay [5], 4.86 z-score; in assay [6], 5.55 z-score.
In the case of “CCGATTAACATCACGATTTTCCCTGATGTTAATCGGGTCTTGATTCGCTTGACGCTGCTG”, the binding signal in assay [1] amounted to 3.77 z-score; in assay [2], 5.64 z-score; in assay [3], 7.32 z-score; in assay [4], 4.9 z-score; in assay [5] it was 1.65 z-score; in assay [6] it was 4.47 z-score.
Consider “CCGATTAACATCAGATTATCCCCTGATGTTAATCGGGTCTTGATTCGCTTGACGCTGCTG”, for which the binding signal was 5.35 z-score in assay [1]; 6.05 z-score in assay [2]; 6.87 z-score in assay [3]; 5.37 z-score in assay [4]; 2.63 z-score in assay [5]; 4.98 z-score in assay [6].
For the sequence “CCGATTAACATCACGGGGGGGAATGATGTTAATCGGGTCTTGATTCGCTTGACGCTGCTG”, the binding signal turned out to be 6.98 z-score in assay [1]; 5.54 z-score in assay [2]; 6.1 z-score in assay [3]; 9.46 z-score in assay [4]; 5.39 z-score in assay [5]; 5.91 z-score in assay [6].
For the sequence “CCGATTAACATCACACCCCCCCGTGATGTTAATCGGGTCTTGATTCGCTTGACGCTGCTG”, the binding signal in assay [1] came to 4.06 z-score; in assay [2], 3.09 z-score; in assay [3], 3.09 z-score; in assay [4], 4.58 z-score; in assay [5], 4.46 z-score; in assay [6], 3.38 z-score.
Regarding “CCGATTAACATCAAATATTTCCCTGATGTTAATCGGGTCTTGATTCGCTTGACGCTGCTG”, the binding signal in assay [1] amounted to 3.87 z-score; in assay [2], 6.57 z-score; in assay [3], 6.99 z-score; in assay [4] it was 5.89 z-score; in assay [5], 4.25 z-score; in assay [6] it was 6.66 z-score.
For the sequence “CCGATTAACATCACATACCCCCCTGATGTTAATCGGGTCTTGATTCGCTTGACGCTGCTG”, the binding signal turned out to be 4.69 z-score in assay [1]; 3.25 z-score in assay [2]; 3.69 z-score in assay [3]; 3.97 z-score in assay [4]; 3.92 z-score in assay [5]; 3.91 z-score in assay [6].
As for “CCGATTAACATCAACCTTTCCCCTGATGTTAATCGGGTCTTGATTCGCTTGACGCTGCTG”, the binding signal in assay [1] was found to be 5.33 z-score; in assay [2], 6.21 z-score; in assay [3], 7.66 z-score; in assay [4], 6.19 z-score; in assay [5], 1.62 z-score; in assay [6] it was 4.44 z-score.
On to “CCGATTAACATCAGACTGGGAAATGATGTTAATCGGGTCTTGATTCGCTTGACGCTGCTG”, for which the binding signal came out at 1.4 z-score in assay [1], 1.92 z-score in assay [2], 3.05 z-score in assay [4] and 1.18 z-score in assay [6].
